Results filed as inconclusive are left out. Values without a mark were called inactive. The source made the active and inactive calls. Calls come from the whole dose curve; as a rule, active = well fitted inhibition curve with a large enough effect; inconclusive = small, poorly fitted or top-dose-only effect; inactive = flat fitted curve, though single readings scatter.
Test system: MCC-26
Assay: qHTS assay to identify novel small-molecules to repurpose for Merkel cell carcinoma treatment (AID 1296009); note: nearly all actives have a fitted effect of over 60% in size
Details: MCC and control cell lines, CellTiter-Glo viability, 72 h; series mostly up to 46 µM; activity change, negative = cytotoxicity: at the top concentration
Excerpt: MCC is a rare and aggressive neuroendocrine skin cancer with limited treatment options. Approximately 80% of MCCs have the Merkel cell polyomavirus (MCPyV) DNA integrated into the host genome (virus-positive: VP-MCC) and viral oncogenes drive oncogenesis. The remaining MCCs are virus-negative (VN-MCC) and are caused by UV mutagenesis. To identify novel treatments for VP-MCC and/or VN-MCC we screened three VP-MCC cell lines (WAGA, MKL-1, MKL-2), three VN-MCC cell lines (MCC-13, MCC-26, UISO), and four immortalized, non-transformed control cell lines (HaCaT, HEK293T, CRL7250, NIH-3T3) against ~2,400 compounds in the NCGC Pharmaceutical Collection (NPC) and ~1,900 compounds in the Mechanism Interrogation PlatE (MiPE). Using cell viability as a readout (CellTiter-Glo assay) we found both overlapping and distinct drugs that can be repurposed for the treatment of VP-MCC and VN-MCC.
A high-throughput screen was conducted in 1536-well white flat bottom plates (Corning) on a Kalypsys robotic system. Cell lines WAGA, MKL-1, MKL-2, MCC-13, MCC-26, UISO, HaCaT, HEK293T, CRL7250, and NIH-3T3 were screened against 2 small molecule annotated drug libraries NPC and MIPE in dose response (8 and 11 pt. respectively) measuring cell viability after 72 hours of incubation. […] A 1,536 pintool (Kalypsys) was used to transfer 23 nL of compound in DMSO to the 1,536-well assay plates. After 72 hr incubation at 37 degree celsius, 2.5 uL of CellTiter-Glo (Promega) was dispensed into each well using a BiorapTR. Plates were incubated at room temperature for 10 min, transferred to a ViewLux (PerkinElmer) and the luminescence was recorded using an exposure time of 2 seconds. Relative luminescence units (RLUs) were normalized to in-plate controls (no cells as a positive (cytotoxicity) control, DMSO as negative control) and the normalized data was processed using NCATS in-house software.
% is set by controls: 0 for no effect and ±100 for the full control effect; potency is the fitted concentration of half-maximal effect.

First: CC(C)c1ccccc1Cc1cc(C(=O)Nc2ccc(S(=O)(=O)c3ccccc3C(C)(C)C)cc2)c(O)c(O)c1O
Second: CN(C)c1nc(Cc2ccc(NC(=O)c3ccc4ccccc4c3)cc2)nc(Cl)c1CC(=O)O
The “activity change, negative = cytotoxicity” value of the first is lower: -7.47% for the first, -3.56% for the second.

First: C[C@@H]1COC(Nc2ccc3ncnc(Nc4ccc(OCc5nccs5)c(Cl)c4)c3c2)=N1
Second: Clc1cccc(-n2nnnc2NCc2ccccc2Oc2ccccn2)c1Cl
The “activity change, negative = cytotoxicity” value of the first is lower: -10.7% for the first, -5.22% for the second.

First: Cc1cc(CN2CCN(c3c(Br)cnc4nc(-c5ccc(N6CCN(C)CC6)cc5)[nH]c34)CC2)no1
Second: CC(C)c1noc(N2CCC(COc3ccc(-c4ccc(S(C)(=O)=O)cc4)nc3)CC2)n1
The “activity change, negative = cytotoxicity” value of the first is lower: -17.1% for the first, -16.9% for the second.

Compared with `COc1ccc(CC2SC(=O)NC2=O)cc1C(=O)NCc1ccc(C(F)(F)F)cc1` (stereo not given), `COc1cc2ncn(-c3cc(OCc4ccccc4C(F)(F)F)c(C(N)=O)s3)c2cc1OC` is lower in “activity change, negative = cytotoxicity” value: 4.44% for the first, -24.4% for the second.

First: CCCCN1CCC(CNC(=O)c2c3n(c4ccccc24)CCCO3)CC1
Second: COc1cc(OC2CCN(C)CC2)ccc1Nc1ncc2c(n1)n(C1CCCC1)c(=O)n2C
The “activity change, negative = cytotoxicity” value of the first is higher: -0.376% for the first, -13.8% for the second.

First: COC(=O)C[C@](O)(CCCC(C)(C)O)C(=O)O[C@@H]1C(OC)=C[C@]23CCCN2CCc2cc4c(cc2[C@H]13)OCO4
Second: CCN(CC)CCCCNc1ncc2cc(-c3cc(OC)cc(OC)c3)c(NC(=O)NC(C)(C)C)nc2n1
The “activity change, negative = cytotoxicity” value of the first is higher: 6.41% for the first, -7.93% for the second.

Going from `COc1cccc2nc(-c3cccs3)nc(NN3C(=O)C=C(C)C3=O)c12` to `N#Cc1c(O)c2c(-c3ccc(-c4ccccc4O)cc3)csc2[nH]c1=O`, the “activity change, negative = cytotoxicity” value rises from -14% to -3.18%.

Compared with `CC[C@H](CO)Nc1nc(NCc2ccccc2)c2ncn(C(C)C)c2n1`, `CC(C)Nc1cc(C(F)(F)F)cc2nc(NC(=O)c3cccnc3)nn12` is lower in “activity change, negative = cytotoxicity” value: -3.32% for the first, -7.57% for the second.

First: Cn1c2cc(S(C)=O)sc2c2cnn(Cc3cccc(N)c3)c(=O)c21 (stereo not given)
Second: C[C@@H]1CN(CC(=O)Nc2ccc3c(c2)Cc2cccc(-c4cc(=O)cc(N5CCOCC5)o4)c2S3)C[C@H](C)O1
The “activity change, negative = cytotoxicity” value of the first is higher: -1.59% for the first, -11.6% for the second.

Going from `CCCCCCCCCC(=O)N[C@@H](Cc1c[nH]c2ccccc12)C(=O)N[C@H](CC(N)=O)C(=O)N[C@@H](CC(=O)O)C(=O)N[C@@H]1C(=O)NCC(=O)N[C@@H](CCCN)C(=O)N[C@@H](CC(=O)O)C(=O)N[C@H](C)C(=O)N[C@@H](CC(=O)O)C(=O)NCC(=O)N[C@H](CO)C(=O)N[C@@H]([C@@H](C)CC(=O)O)C(=O)N[C@@H](CC(=O)c2ccccc2N)C(=O)O[C@@H]1C` to `CC(=O)OCC(=O)[C@@]1(O)[C@H](C)C[C@H]2[C@@H]3C=C(C)C4=Cc5c(cnn5-c5ccccc5)C[C@]4(C)[C@@H]3[C@@H](O)C[C@@]21C`, the “activity change, negative = cytotoxicity” value falls from 7.52% to -1.49%.

First: COC(=O)[C@]12CCC(C)(C)C[C@@H]1[C@@H]1C(=O)C=C3[C@@]4(C)C=C(C#N)C(=O)C(C)(C)[C@@H]4CC[C@@]3(C)[C@]1(C)CC2
Second: CC1(C)O[C@@H]2C[C@@H]3[C@H]4C[C@@H](F)C5=CC(=O)C=C[C@]5(C)[C@@]4(F)[C@@H](O)C[C@]3(C)[C@]2(C(=O)CO)O1
The “activity change, negative = cytotoxicity” value of the first is lower: -12.5% for the first, -3.9% for the second.

Compared with `COc1cc(C(C)C)c2c(c1)S(=O)(=O)N(COc1cc(=O)n3cccc(OCCN4CCCCC4)c3n1)C2=O`, `O=C(O)Cn1nnc(-c2cc(N3CCC(Oc4cc(F)ccc4Br)CC3)no2)n1` is higher in “activity change, negative = cytotoxicity” value: -0.537% for the first, 4.82% for the second.

Going from `Nc1ccc(C(=O)c2cc3c(ccc4ccccc43)[nH]2)cc1` to `Nc1ccc(S(=O)(=O)Nc2ncccn2)cc1`, the “activity change, negative = cytotoxicity” value rises from -20.4% to 1.5%.

First: C=C1C(=CC=C2CCCC3(C)[C@@H]([C@H](C)C=CC=CC(O)(CC)CC)CC[C@@H]23)C[C@@H](O)C[C@@H]1O (stereo not given in full)
Second: O=C1CCC[C@@H]2[C@H]3CCC[N+]4([O-])CCC[C@@H](CN12)[C@@H]34 (stereo not given in full)
The “activity change, negative = cytotoxicity” value of the first is lower: -3.01% for the first, 6.97% for the second.

First: CCCCCN(CCC12CC3CC(CC(C3)C1)C2)C(=O)NCCCc1ccncc1
Second: CN1c2cc(O)c(N=NC(N)=O)cc2CC1S(=O)(=O)O (stereo not given)
The “activity change, negative = cytotoxicity” value of the first is higher: -1.81% for the first, -3.95% for the second.

With `CC[C@@]1(O)C(=O)OCc2c1cc1n(c2=O)Cc2cc3cc(O)ccc3nc2-1` the Potency was 0.132 µM (active).
In the case of `COc1cc2c(Oc3ccc(NC(=O)C4(C(=O)Nc5ccc(F)cc5)CC4)cc3F)ccnc2cc1OCCCN1CCOCC1`, the Potency was 4.69 µM (active).
For `CNC(=O)c1c(F)cccc1Nc1nc(Nc2cc3c(cc2OC)CCN3C(=O)CN(C)C)nc2[nH]ccc12`, the Potency was 23.5 µM (active).
With `O=C(Nc1cn[nH]c1-c1nc2ccc(CN3CCOCC3)cc2[nH]1)NC1CC1` the Potency was 1.87 µM (active).
For `CC(C)CC(=O)Nc1n[nH]c2c1CN(C(=O)C1CCN(C)CC1)C2(C)C`, the Potency was 18.7 µM (active).
`O=C(CCCCCCC(=O)Nc1ccc([C@H]2O[C@@H](CSc3nc(-c4ccccc4)c(-c4ccccc4)o3)C[C@@H](c3ccc(CO)cc3)O2)cc1)NO` was tested, and the Potency was 23.5 µM (active).
`O=C(Cc1ccc(-c2ccc(OCCN3CCOCC3)cc2)cn1)NCc1ccccc1` was tested, and the Potency was 0.0935 µM (active).
For `C=CC(=O)Nc1cccc(Oc2nc(Nc3ccc(N4CCN(C)CC4)cc3OC)ncc2Cl)c1`, the Potency was 11.8 µM (active).
For `CC(C)(C)OC(=O)Nc1ccc(-c2cc(C(=O)NCCCCCCC(=O)NO)no2)cc1`, the Potency was 18.7 µM (active).

In the case of `O=c1[nH]c(=O)n(C2CCCO2)cc1F` (stereo not given), the “activity change, negative = cytotoxicity” value was -0.0231% [at 92.7 µM].

— PubChem BioAssay (NCATS)
